Assay results: PubChem BioAssay (NCI)
The panel holds about 83,000 compounds, 20% with a hit somewhere; the sample as a whole holds those more often.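 Results are percent growth after 48 hours of single-concentration exposure. 100 means growth as in untreated cells, lower positive values show inhibition; negative values down to -100 show cell death.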 A number with no mark means an inactive call. Activity calls are given as the source filed them. The calls were made as follows: active = growth percent below 10; inactive = the rest.

Test system: SF-539 CNS
Experiment: NCI-60 one-dose screen, 48 h (100 = growth as untreated, 0 = no growth, -100 = all killed)
Settings: 10 µM

Row | Compound | growth
1 | CC(C)=CCc1cc(O)cc2c1OC(C=C(C)C)C1=C2C(=O)C2=C(NCCS2(=O)=O)C1=O (centres undefined) | -50.5% (active)
2 | Clc1ccc(Nc2ccnc(NCCNc3ccnc4cc(Cl)ccc34)n2)cc1 | -94.5% (active)
3 | COc1cc(-c2nc(-c3nnc(-c4ccc(F)c(Cl)c4)o3)c3ccccn23)cc(OC)c1OC | 37%
4 | COc1ccc(-c2nc3ccccn3c2-c2nnc(-c3cc(OC)c(OC)c(OC)c3)o2)cc1 | 52.8%
5 | CN1CCC(CNc2cc(C3(C(=O)Nc4cc(C(=O)Nc5ccc(Cl)c(C(F)(F)F)c5)ccc4F)CC3)ncn2)CC1 | -57.2% (active)
6 | CN1CCC2(CC1)NC(=O)c1c(c3ccc(Cl)c(Cl)c3n1C)C2C#N (centres undefined) | 76%
7 | COc1ccc(-c2nc3ncccn3c2-c2nnc(-c3ccsc3C)o2)cc1 | 86.4%
8 | COc1ccc2c(c1)/C(=C\c1c[nH]c3ccc(OC)cc13)C(=O)N2 | 74.2%
9 | O=C(Nc1cccc(Br)c1)c1cc(=O)[nH]c2ccccc12 | 92%
10 | NC(=O)CC1(c2ccccc2)CCCCC1 | 104%
11 | COC(=O)C(=C\c1ccc2c(c1)OCO2)/C(=C/c1ccc2c(c1)OCO2)C(=O)OC | 96.1%
12 | Fc1ccc(-c2nnc(-c3c(-c4ccc(F)cc4)nc4ccccn34)o2)cc1 | -10.1% (active)
13 | COc1ccc(Nc2cc(C)nc(NCCCNc3ccnc4cc(Cl)ccc34)n2)cc1 | -100% (active)
14 | COc1cc(-c2nnc(-c3c(-c4ccc(F)cc4)nc4ccccn34)o2)cc(OC)c1OC | 26.4%
